Hit rate of the full screen: of about 400,000 compounds, about 2,100 (0.53%) were called active. Roughly 14% stayed inconclusive and do not appear here. The rule behind the calls is not given here. The list comes from a sample in which actives are over-represented; it also holds similar structures and randomly drawn compounds.
target: Ataxin-2 (Homo sapiens) (UniProt Q99700); experiment: qHTS for Inhibitors of ATXN expression.; assay type: functional
Sequence (Q99700 whole entry): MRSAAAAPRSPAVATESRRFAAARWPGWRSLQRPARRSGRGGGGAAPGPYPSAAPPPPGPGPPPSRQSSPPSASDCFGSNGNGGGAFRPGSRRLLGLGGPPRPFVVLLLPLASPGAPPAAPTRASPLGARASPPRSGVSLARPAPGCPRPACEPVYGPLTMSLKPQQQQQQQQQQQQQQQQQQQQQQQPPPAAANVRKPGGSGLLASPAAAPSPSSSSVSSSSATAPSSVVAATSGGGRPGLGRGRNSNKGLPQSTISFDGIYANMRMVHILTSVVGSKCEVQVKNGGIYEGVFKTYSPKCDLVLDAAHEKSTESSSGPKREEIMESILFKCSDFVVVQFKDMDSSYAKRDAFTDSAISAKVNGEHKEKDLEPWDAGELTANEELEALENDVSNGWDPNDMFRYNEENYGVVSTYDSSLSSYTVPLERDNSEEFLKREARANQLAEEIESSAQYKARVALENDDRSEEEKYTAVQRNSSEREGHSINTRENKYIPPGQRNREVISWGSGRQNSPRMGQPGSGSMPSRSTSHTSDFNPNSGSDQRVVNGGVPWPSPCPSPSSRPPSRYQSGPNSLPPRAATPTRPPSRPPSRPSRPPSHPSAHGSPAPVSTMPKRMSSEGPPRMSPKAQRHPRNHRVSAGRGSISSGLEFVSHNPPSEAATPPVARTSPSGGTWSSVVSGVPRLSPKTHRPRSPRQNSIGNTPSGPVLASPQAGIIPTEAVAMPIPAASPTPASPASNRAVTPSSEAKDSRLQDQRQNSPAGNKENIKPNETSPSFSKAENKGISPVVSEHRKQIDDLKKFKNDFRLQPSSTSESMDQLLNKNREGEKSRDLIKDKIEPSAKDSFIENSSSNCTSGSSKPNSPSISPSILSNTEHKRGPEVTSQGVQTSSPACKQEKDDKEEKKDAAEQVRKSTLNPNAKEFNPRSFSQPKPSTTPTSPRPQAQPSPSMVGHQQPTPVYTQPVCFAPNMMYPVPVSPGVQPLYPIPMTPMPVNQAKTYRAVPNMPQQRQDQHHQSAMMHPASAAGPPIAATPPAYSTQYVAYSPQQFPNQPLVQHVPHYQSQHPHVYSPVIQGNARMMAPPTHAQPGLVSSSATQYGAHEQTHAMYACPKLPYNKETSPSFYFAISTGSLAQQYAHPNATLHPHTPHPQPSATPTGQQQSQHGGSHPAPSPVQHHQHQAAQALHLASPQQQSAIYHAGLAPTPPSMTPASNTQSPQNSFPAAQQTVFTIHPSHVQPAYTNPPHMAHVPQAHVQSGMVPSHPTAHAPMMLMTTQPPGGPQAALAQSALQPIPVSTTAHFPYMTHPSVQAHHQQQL

Compound | Potency
CCSc1nnc(NC(=O)CN2C(=O)C3CC=CCC3C2=O)s1 (stereo unspecified) | inactive
CCN(CCCn1c(=S)[nH]c2ccc(N3CCOCC3)cc2c1=O)c1ccccc1 | inactive
COc1ccc(CNCC(=O)Nc2sccc2C#N)cc1 | inactive
COc1ccc(NC(=O)COC(=O)c2[nH]nc3ccccc23)c(OC)c1 | inactive
C=C1[C@@H](O)[C@H](CC(C)C)N(Cc2ccccc2Br)S1(=O)=O | 28.2 µM (active)
O=C(Cc1ccccc1)Nc1ncccc1Cl | inactive
CC(NC(=O)c1cc2c(=O)n3ccccc3nc2n(C(C)C)c1=N)c1ccccc1 (stereo unspecified) | inactive
CC(C)CN(CC(C)C)C(=O)c1cc2c(=O)n3ccccc3nc2s1 | inactive
C[C@H](CO)N1C[C@H](C)[C@@H](CN(C)S(=O)(=O)c2ccc(-c3ccccc3)cc2)OCc2cn(nn2)CCCC1=O | inactive
CCOc1ccccc1-c1c2cc(O)c(=O)cc-2oc2cc(O)c(O)cc12 | 11.2 µM (active)
O=C(C=Cc1cccnc1)c1ccccc1 | 39.8 µM (active)
Nc1ccc2nc(-c3ccccc3)c(-c3ccccc3)nc2c1 | inactive
CCC1=Nc2cc(C(=O)N3CCC(C)CC3)ccc2Sc2ccc(C)cc21 | 28.2 µM (active)
COCc1nnc(NS(=O)(=O)c2ccc(OC)cc2)s1 | inactive
Cc1ccc(NC(=O)CCS(=O)(=O)c2ccccc2)cc1S(=O)(=O)N1CCOCC1 | inactive
CCN1CCN(c2cc(C)c3cc(NC(S)=NCCCN4CCc5ccccc5C4)ccc3n2)CC1 | 25.1 µM (active)
O=C1C=CC(=O)N1c1ccc2c(c1)C(NC(=O)C(F)(F)F)c1ccccc1-2 (stereo unspecified) | 25.1 µM (active)
COc1ccc(Nc2c3c(nc4ccccc24)CCC3)cc1Cl | 28.2 µM (active)
O=C(CN1C(=O)COc2ccc(S(=O)(=O)NC3CCCC3)cc21)Nc1ccc(Cl)cc1 | 44.7 µM (active)
CCN(C(=O)COC(=O)C1CCC(C(C)(C)C)CC1)c1c(N)n(Cc2ccccc2)c(=O)[nH]c1=O (stereo unspecified) | 22.4 µM (active)
CC(C)c1cc(NCCOCCO)n2c(nc3ccccc32)c1C#N | inactive
C=CCn1c(N)c(C(=O)OCCC)c2nc3ccccc3nc21 | inactive
COc1ccc(CC(=O)Nc2ccc(S(=O)(=O)N3CCN(C)CC3)cc2)cc1 | inactive
CCS(=O)(=O)N1CCC(NC(=O)C(Cc2ccc(OC)c(OC)c2)NC(C)=O)CC1 (stereo unspecified) | inactive

Compound | Potency
CCN(CC)C(=O)[C@H]1CC(CC(=O)NCc2cccc(C(F)(F)F)c2)C(=O)N2CCc3c([nH]c4ccccc34)[C@]12C (stereo partly specified) | 22.4 µM (active)
Cn1c(-c2cc3ccc(OC(=O)C(C)(C)C)cc3oc2=O)nc2ccccc21 | inactive
c1cncc(-c2nnc(-c3cccnc3)nn2)c1 | 35.5 µM (active)
CN1/C(=C/C=C/c2n(C)c3cc([N+](=O)[O-])c([N+](=O)[O-])cc3[n+]2C)C(C)(C)c2ccccc21 | 7.94 µM (active)
COCCCN=C(S)Nc1ccc2nc(N3CCOCC3)cc(C)c2c1 | inactive
Cc1ccc2nc(N3C(=O)C(O)=C(C(=O)c4ccc(C)o4)C3c3cccc(O)c3)sc2c1 (stereo unspecified) | inactive
CCN1CCN(c2nc(Nc3cc(OC)ccc3OC)nc(Nc3cc(OC)ccc3OC)n2)CC1 | inactive
Cc1cc2nc(-c3ccco3)c(Cc3ccccc3C(F)(F)F)n2c(C)c1Br | 39.8 µM (active)
Cc1cc(N2CCOCC2)ccc1/C=C1/SC(=O)NC1=O | inactive
Cc1c(N=C2N=C(NC(=O)Nc3ccc(Cl)cc3)c3ccccc32)c(=O)n(-c2ccccc2)n1C | inactive
CCOC(=O)c1ccc(NS(=O)(=O)c2c(C)n(C)c(=O)n(C)c2=O)cc1 | inactive
CN1CCN(c2ccc(S(=O)(=O)N3CCCCC3)cc2NC(=O)c2cccc([N+](=O)[O-])c2)CC1 | inactive
COc1ccc(Br)cc1/C=C/C(=O)NC(=S)Nc1ccc(Cl)c(C(=O)O)c1 | inactive
CCOc1ccc2nc(N3CCOCC3)nc(C)c2c1 | inactive
CCOc1ccc(NC(=O)Cc2cccc3ccccc23)c([N+](=O)[O-])c1 | inactive
Cc1cc(NC(=O)CNCC(c2ccccc2)N(C)C)c([N+](=O)[O-])cc1C (stereo unspecified) | inactive
Cc1ccc2cccnc2c1N | inactive
O=C(CCl)NN1C(=O)NC(c2ccccc2)(c2ccccc2)C1=O | 26.7 µM (active)
Cc1cccc(C2=NN(c3ccccc3)[C@H](CO)[C@H]2c2ccccc2)c1 | inactive
OCCNc1nc(-c2ccccc2)c2cc(Cl)ccc2n1 | inactive
CN1CCCC1CCNc1ccc2c(=O)c3ccccc3oc2c1 (stereo unspecified) | inactive
N#Cc1c(C(F)(F)F)cc(O)n2c1nc1ccccc12 | inactive
Cc1ccccc1/C=C/c1nc2ccccc2c(=O)n1CCc1ccccc1 | inactive
O=C(Cc1ccccc1C(=O)O)Nc1cccc2ccccc12 | inactive

Compound | Potency
c1cc2c(cc1C1CCCCC1)c1c3n2CCCNC3CCC1 (stereo unspecified) | 39.8 µM (active)
O=C(Nc1cccc(C(F)(F)F)c1)C1CC(=O)N(Cc2ccco2)C1 (stereo unspecified) | inactive
O=C(Cc1csc(Nc2nc(S)nc3ccccc23)n1)N1CCN(c2cccc(C(F)(F)F)c2)CC1 | inactive
CC(C)CC(COCc1cccc(Cl)c1)N1CCN(C(=O)c2ccc(C(F)(F)F)cc2)CCC1=O (stereo unspecified) | 39.8 µM (active)
COc1ccc(C(=O)/C=C/c2cn(CC(O)CN3CCc4ccccc43)c3ccccc23)cc1 (stereo unspecified) | inactive
Sc1nnc(-c2ccccc2)n1/N=C/c1cccc(Cl)c1 | inactive
CC1CCN(c2nc(Cl)nc(Nc3ccc([N+](=O)[O-])cc3)n2)CC1 | 39.8 µM (active)
O=C(COc1ccc(S(=O)(=O)N2CCOCC2)cc1Cl)NCc1ccc2c(c1)OCO2 | inactive
COC(=O)/C=C\C(=O)Nc1cccc([N+](=O)[O-])c1 | 31.6 µM (active)
C[C@H]1CN([C@@H](C)CO)C(=O)c2cccc(NC(=O)Nc3ccc(C(F)(F)F)cc3)c2O[C@@H]1CN(C)S(=O)(=O)c1ccc(Cl)cc1 | 25.1 µM (active)
COc1ccc(NC(=O)CSc2nnc(C)n2C2CC2)cc1S(=O)(=O)N1CCOCC1 | inactive
Cc1ccc(N2C(=O)c3cccc4c(N5CCN(C)CC5)ccc(c34)C2=O)c2cccnc12 | inactive
COc1ccc(-c2cc(C(=O)Nc3cc(S(N)(=O)=O)ccc3C)c3ccccc3n2)cc1OC | inactive
O=C(CSc1nnc2ccccn12)Nc1ccc(S(=O)(=O)N2CCOCC2)cc1 | inactive
CC(C(=O)Nc1nc(-c2ccc(F)c(F)c2)cs1)N1C(=O)C2CC=CCC2C1=O (stereo unspecified) | inactive
COC(=O)c1ccc(CSc2nc(C(F)F)cc(C)c2C#N)o1 | inactive
CCc1c(C)c2cc(Cl)c(O)c(CN(C)C)c2oc1=O | inactive
CCOCCCn1c(=N)c(C(=O)NC2CCCC2)cc2c(=O)n3cccc(C)c3nc21 | inactive
Cc1ccc(-n2cc(CNCCCN3CCCC3=O)c(-c3ccc(F)cc3)n2)cc1 | 25.1 µM (active)
CCN(CC)c1ccc2cc(C#N)c(=O)oc2c1 | inactive
CC1=CN2C(=N)/C(=C/c3cc(Cl)c(O)c(Cl)c3)C(=O)N=C2S1 | inactive
CC(=O)Nc1sc(/C(C#N)=C/c2ccc(Cl)c(Cl)c2)nc1-c1ccc(C)cc1 | inactive
Cc1cc(-c2ccnc(-n3ncc(C(=O)NC(C)(C)CO)c3C3CC3)n2)c(C)s1 | inactive

— ChEMBL document CHEMBL1201862, “PubChem BioAssay data set” (2004)
